Assay outcomes: PubChem, National Center for Advancing Translational Sciences (NCATS)
A selection: hits, their analogues and other compounds. The true share with any hit is near 11%.
AMA1 RON2 block = qHTS for Inhibitors of AMA1-RON; Towards Development of Antimalarial Drug Lead: Primary Screen | Plasmodium falciparum AMA1 (3D7) - RON2 peptide interaction | AlphaScreen AMA1-biotinylated RON2 peptide binding | Potency, µM (highest dose often 58.2 µM), inactives show top-dose activity change, negative = inhibition, most hits filed as inhibitors | 360,000 tested, 0.2% active;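 also: 0% = vehicle wells and -100% = peptide control; nearly all actives have a fitted effect of over 45% in size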
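AMA1 (3D7) with his tag at 25 nM final met compounds first, then biotinylated RON2 peptide at 25 nM; detection used donor plus acceptor beads, 10 µg/mL apiece, read by AlphaScreen after 30 min at room temperature.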
Pf growth 96h = Primary qHTS for delayed death inhibitors of the malarial parasite plastid, 96 hour incubation | P. falciparum luciferase reporter growth, 96 h | Potency, µM (series often up to 28.7 µM), without a hit: top-dose activity change, negative = inhibition, actives largely listed as inhibitors | 320,000 tested, 6.9% active | AID 504834, 2011
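Plates of compound plus infected erythrocytes (2% hematocrit, 0.05% parasitemia final) incubate 96 hours, 37 C, 5% CO2. Detection reagent added; reduced luminescence from the parasites' luciferase reporter flags inhibition.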
HCV inh = qHTS Assay for Inhibitors of Hepatitis C Virus (HCV); Potency, µM (doses to about 41.8 µM), without a hit: at the highest dose activity change, negative = inhibition, most hits filed as inhibitors; 340,000 tested, 3.4% active; Huh7.5.1 HCVcc-Cre infection, luciferase reporter, 44 h
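After 44 h co-culture of compound, cells and HCVcc-Cre (~0.5 moi), substrate is added for 15 min at room temperature and luciferase measured over 15 sec. Cells were seeded at 1,000/well and pre-cultured 4 h.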
AmpC no deterg = qHTS Inhibitors of AmpC Beta-Lactamase (assay without detergent); P00811; AmpC nitrocefin hydrolysis, absorbance 480 nm, 0.0001% Triton; Potency, µM (top dose mostly 57.1 µM), for inactives: at the top dose activity change, negative = inhibition, most hits filed as inhibitors; 330,000 tested, 0.52% active; AID 485341, 2010;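 also: plate controls were no compound for no effect and no enzyme for full effect; nearly all actives have a fitted effect of over 20% in size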
Target sequence (P00811 whole entry, looked up): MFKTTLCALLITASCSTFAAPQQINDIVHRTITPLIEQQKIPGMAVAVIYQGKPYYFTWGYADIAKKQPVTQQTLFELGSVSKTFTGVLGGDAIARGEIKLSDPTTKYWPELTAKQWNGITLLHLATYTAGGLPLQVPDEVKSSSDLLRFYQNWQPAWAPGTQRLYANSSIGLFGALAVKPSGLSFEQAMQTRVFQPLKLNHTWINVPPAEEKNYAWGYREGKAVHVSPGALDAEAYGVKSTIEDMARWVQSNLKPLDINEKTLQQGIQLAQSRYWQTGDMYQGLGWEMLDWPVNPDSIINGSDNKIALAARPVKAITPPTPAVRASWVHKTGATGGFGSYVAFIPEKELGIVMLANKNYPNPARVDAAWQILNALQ
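20 mM phosphate pH 7.0 + 0.01% (detergent screen) or 0.0001% Triton X-100; 5.3 nM AmpC reagent; cpd preinc 15 min RT; nitrocefin (800 uM stock) to start; A480 q20 s × 4 min; Activity was normalised to no-enzyme and no-compound control wells.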
AmpC inh detg = qHTS Inhibitors of AmpC Beta-Lactamase (assay with detergent); AmpC hydrolysis of nitrocefin, absorbance 480 nm, 0.01% Triton; 370,000 tested, 0.041% active; Potency, µM (highest dose often 114 µM), inactives show at the top dose activity change, negative = inhibition, actives largely listed as inhibitors; P00811;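 also: 0% = no-compound wells and -100% = no-enzyme wells; nearly all actives have a fitted effect of over 25% in size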
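AmpC (5.3 nM in the dispensed reagent) in 20 mM phosphate pH 7.0 with 0.01% (detergent screen) or 0.0001% Triton X-100 was preincubated with compounds for 15 min at room temperature. Nitrocefin was then added from an 800 uM solution, and hydrolysis was followed at 480 nm.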
Pf growth 48h = Primary qHTS for delayed death inhibitors of the malarial parasite plastid, 48 hour incubation; P. falciparum luciferase growth in erythrocytes, 48 h; Potency, µM (top dose mostly 28.7 µM), for the others: at the highest dose activity change, negative = inhibition, most hits filed as inhibitors; 310,000 tested, 5.9% active
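Read-out is firefly luciferase luminescence from an integrated reporter in P. falciparum, so falling signal marks reduced parasite growth. Infected erythrocytes were at 2% hematocrit and 0.1% parasitemia (final) in Albumax-supplemented RPMI 1640.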
Starred values were filed as active, the others as inactive; ? = inconclusive; / = no result shown; ! = not confirmed by another sample; [ ] = dose if it differs, or a comment. Calls follow the shape of the dose curve; as a rule, active = well fitted curve in the direction sought with a large enough effect; inconclusive = small, poorly fitted or top-dose-only effect, or another doubt; inactive = no such curve, though single readings can be large; an effect the other way counts as inactive or inconclusive. Unless noted, % is scaled to controls: 0 for no effect and ±100 for the full control effect; potency is read from the fitted curve at half-maximal effect.

SMILES | AMA1 RON2 block | Pf growth 96h | HCV inh | AmpC no deterg | AmpC inh detg | Pf growth 48h
COc1ccc(NS(=O)(=O)c2cccc(NC(=O)c3ccc(Cl)nc3)c2)cc1 | 1% | ? | 2.8µM* | -53% | -12% | ?
CCC1=NN2C(=N)/C(=C/c3ccc(OS(=O)(=O)c4ccccc4)cc3)C(=O)N=C2S1 | 123% | ? | 0% | 28µM* | -9% | ?
CC(=O)Nc1ccc(N/C=C/C(=O)c2ccc(C)o2)cc1 | 3% | / | 17% | -16% | ? | 34%
CCCCC1(Cc2ccc([N+](=O)[O-])cc2)C(=O)N(c2ccccc2)N(c2ccccc2)C1=O | -6% | ? | 13µM* | -9% | -15% | 4.1µM*
O=C(Nc1ccc(Br)cc1)c1cccc(-n2cnnn2)c1 | 12% | ? | -13% | -7% | -3% | -94%
CCCc1nc2ccccc2c(C(=O)OCC(=O)Nc2cccc(S(=O)(=O)N3CCOCC3)c2)c1CC | -8% | 7.4µM* | 8.9µM* | 0% | ? | ?
Nc1ncc(S(=O)(=O)Nc2ccc(F)cc2F)cn1 | / | / | / | / | 0% | /
O=C(CSc1n[nH]c(-c2ccccc2Cl)n1)NCc1ccc(F)cc1 | / | / | / | / | 25% | /
Cc1cccc(-n2ncc3c2CCCC3NC(=O)Cc2c(C)noc2C)c1C (configuration not stated) | -2% | 1% | 8.9µM* | 34% | -7% | ?
COC(=O)Cn1c(=O)c2cccn2c2cccnc21 | / | / | / | / | 3% | /
O=C(Nc1ccc(N2CCCC2)c(S(=O)(=O)Nc2cccc(C(F)(F)F)c2)c1)c1cccs1 | 2%[2.32 µM] | 15µM* | ? | -38% | -12% | ?
CCCCC(=O)Nc1nc(-c2ccc(S(=O)(=O)N3CCOCC3)cc2)cs1 | 4% | ? | ? | -21% | -10% | ?
COc1ccccc1/C=C1\SC(=S)N(CCC(=O)N2CCCCC2CCO)C1=O (configuration not stated) | -20% | ? | ? | 175% | ? | ?
CCn1c(=O)c2cc(C(=O)NCCOC)sc2c2ccccc21 | 1% | -5% | 10µM* | 22% | 1% | 3%
COc1cc(C(Nc2ccc(S(=O)(=O)NCC3CCCO3)cc2)C(=O)NC(C)(C)C)cc(OC)c1OC (configuration not stated) | -2% | ? | 17% | 36% | -2% | 2.1µM*
CCc1cnc2c(c1SCC(=O)c1ccc(Cl)cc1)c(=O)n(C)c(=O)n2C | / | / | / | / | -3% | /
CCc1ccc(-n2c(=O)c3c4c(sc3n(CC(=O)c3ccc(Br)cc3)c2=O)CCC4)cc1 | / | / | / | / | 4% | /
CCCc1nn2c(=O)cc(COC(=O)c3ccc(NC(=O)COc4ccccc4F)cc3)nc2s1 | / | / | / | / | 14% | /
Cc1ccc(NC(=O)CCS(=O)(=O)c2ccc(Br)s2)c(Br)c1 | / | / | / | / | 19% | /
O=C(CC(=O)N/N=C/c1c(F)cccc1Cl)NCCc1ccccc1 | 11% | ? | 0% | -26% | -4% | 2%
Oc1ccc(C23CC4CC(CC(C4)C2)C3)cc1O | -22% | 7.4µM* | ? | -29% | 4% | 5.2µM*
Cc1ccc(C(=O)N2CCN(c3ccc(NC(=O)c4ccc5c(c4)OCCO5)cc3)CC2)cc1 | 2% | ? | 2.8µM* | -11% | 7% | ?
O=C(O)c1cn(-c2ccc(F)cc2)c2cc(N3CCNCC3)c(F)cc2c1=O | 7% | 3.4µM* | -11% | / | / | ?
Cc1ccc(-c2csc(N/N=C/c3ccco3)n2)c(C)c1 | -3% | 37% | ? | -35% | ? | 13µM*
COc1ccc(-n2ccnc(NCc3cccs3)c2=O)cc1 | / | / | / | / | 0% | /
O=C(NCC1CCCO1)C(=O)N/N=C/c1ccccc1C(=O)O (configuration not stated) | -9% | 10µM* | 14% | -3% | 0% | 18%
Cc1c(O)ccc(/C=N/Nc2nc(-c3cccnc3)nc3ccccc23)c1O | 73% | 10µM* | 25µM* | -42% | -7% | ?
COc1cc2cc(CN(Cc3cccnc3)C(=O)Nc3ccccc3F)c(=O)[nH]c2cc1OC | 2% | 22% | -9% | -4% | -5% | 7.4µM*
Cc1ccc(S(=O)(=O)Cc2ccc(C(=O)N3CCc4ccccc4C3)o2)cc1 | -4% | 13µM* | -13% | -3% | ? | /
